# ELG1 DNA repair: inhibitors of ELG1-dependent DNA repair in HEK293T cells. HEK293T ELG1-luciferase reporter, luminescence, 16 h; DNA damage induced by 5-fluorouridine. Potency, µM (titrated, usually from 46.1 µM), without a hit: at the top dose activity change, negative = inhibition, actives largely listed as inhibitors. actives 2.3% (n = 330,000); further: potency means the concentration at half of the fitted maximal effect; nearly all actives have a fitted effect of over 55% in size
#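 Quantitative HTS, concentration-response format. 2,000 cells/well co-treated with 5-fluorouridine and compound, 16 hr in 5% CO2 at 37 °C; ONE-Glo luminescence read after 30 min.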
# B2AR arrestin: agonists driving beta-arrestin recruitment to human beta2-adrenergic receptor; beta-arrestin recruitment to beta2AR, cell-based reporter; actives 0.02% (n = 330,000); P07550; AID 492947; Potency, µM (top dose mostly 46.1 µM), for inactives: at the top dose activation, hits mostly activators;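 further: potency means the concentration at half of the fitted maximal effect; 0% = DMSO controls and full agonism = EC100 isoproterenol or metaproterenol; nearly all actives have a fitted effect of over 65% in size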
# Target sequence (P07550 whole entry, looked up): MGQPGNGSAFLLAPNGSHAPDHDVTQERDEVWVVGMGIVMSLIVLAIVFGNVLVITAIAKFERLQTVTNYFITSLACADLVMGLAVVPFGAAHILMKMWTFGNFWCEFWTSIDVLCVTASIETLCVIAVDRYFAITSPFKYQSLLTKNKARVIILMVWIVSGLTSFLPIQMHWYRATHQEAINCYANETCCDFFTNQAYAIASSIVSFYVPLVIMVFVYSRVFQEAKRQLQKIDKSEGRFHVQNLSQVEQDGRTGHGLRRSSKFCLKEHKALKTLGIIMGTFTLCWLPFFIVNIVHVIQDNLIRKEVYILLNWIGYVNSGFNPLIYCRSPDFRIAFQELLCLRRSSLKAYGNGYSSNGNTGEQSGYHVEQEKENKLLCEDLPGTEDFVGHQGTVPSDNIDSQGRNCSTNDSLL
# RORgamma inh: blocks mouse ROR gamma transcriptional activity; P51450; Drosophila S2 Gal4-RORgamma UAS-luciferase reporter, 20 h; Potency, µM (series often up to 53.6 µM), without a hit: at the highest dose activity change, negative = inhibition, hits mostly inhibitors; actives 5.4% (n = 310,000); further: potency means the concentration at half of the fitted maximal effect; nearly all actives have a fitted effect of over 60% in size
#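 Stable Schneider cell line, Gal4 DNA-binding domain fused to ROR gamma, UAS-luciferase. Cmpd 1 hr RT → CuSO4 700 uM final → 20 hr RT → luciferase reagent 10 min → luminescence.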
# TSHR antag: antagonists of human thyroid stimulating hormone receptor. P16473. TSHR-expressing cells, TSH-stimulated cAMP HTRF, 2 h; stronger effect = lower value. activity change, negative = inhibition, % at 11.5 µM. actives 0.2% (n = 330,000);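 active means activity change below a set negative limit, meaning inhibition stronger than a set level, cut at about -70% in these data; inconclusive means activity change between two set negative limits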
#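 Cell-based HTRF cAMP assay; TSHR cells + compound, TSH EC80 (4nM final), 2 h, 37 deg C. Lysis with anti-cAMP cryptate and cAMP-d2, 30 min RT, read 665/620 nm.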
# Gal4-VP16 FLuc: inhibits Gal4-VP16 luciferase reporter, ROR gamma counter-screen | Drosophila S2 Gal4-VP16 UAS-luciferase, luminescence, 20 h | Potency, µM (highest dose often 53.6 µM), for inactives: top-dose activity, negative = inhibition, actives largely listed as inhibitors | actives 3.5% (n = 310,000) | AID 2546;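 further: Gal4-VP16 expression switched on by copper sulfate through the metallothionein promoter; potency means the concentration at half of the fitted maximal effect; nearly all actives have a fitted effect of over 50% in size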
# * = called active by the depositor; ? = inconclusive; nt = no result shown; [ ] = dose if it differs, or a comment. Hits are enriched below; roughly 7.5% of the tested compounds scored in any of these assays. Unless noted, the call rests on the fitted dose curve; in most records, active means well fitted curve in the direction sought with a large enough effect; inconclusive means small, poorly fitted or top-dose-only effect, or another doubt; inactive means no such curve, though single readings can be large; an effect the other way counts as inactive or inconclusive. Unless noted, on the % scale 0 is the no-effect control and ±100 the full control effect.
SMILES,ELG1 DNA repair,B2AR arrestin,RORgamma inh,TSHR antag,Gal4-VP16 FLuc
O=C(NCCN1C(=O)S/C(=C/c2cccnc2)C1=O)c1cccs1,4%,-2%,nt,7,nt
Cc1cc2c(c(C)c1Cl)C(c1ccc3c(c1)OCO3)CC(c1ccccc1)O2 (stereo unspecified),nt,nt,2%,nt,5%
CCN(CC)c1ccc(NC(=S)NC(=O)c2ccco2)cc1,?,0%,4µM*,-10,16µM*
CC(C)c1nc2oc3c(NCC4CCCO4)ncnc3c2c2c1CCC2 (stereo unspecified),16µM*,0%,-19%,-14,5%
COc1ccc(NC(=O)Nc2cccc3c2O[C@H](CN(C)S(=O)(=O)c2ccccc2)[C@@H](C)CN([C@H](C)CO)C3=O)cc1,-17%,0%,nt,1,nt
N#CCCn1c(=O)c(CCc2ccccc2)nc2cnc(Oc3cccc(Cl)c3)nc21,nt,nt,0%,nt,-1%
S=c1[nH]nc(Nc2cccc(Cl)c2)s1,?,0%,-38%,-13,-9%
CCOC(=O)C1=C(C)NC(=S)NC1c1ccc(-c2cccc(Cl)c2C)o1 (stereo unspecified),21µM*,0%,4µM*,0,8.9µM*
O=C(CSc1ncnc2sc3c(c12)CCCC3)N1CCC(c2noc3ccc(F)cc23)CC1,-15%,0%,-15%,31,-8%
CCCCn1c(SCC(=O)/C(C#N)=C(\C)N)nc2ccccc2c1=O,-20%,0%,?,1,?
CCOC(=O)C1(C(C)C)Oc2ccccc2C(c2ccc(OC)cc2)=C1C(=O)OC (stereo unspecified),nt,nt,37%,nt,-14%
Cc1nc2ccccc2c2oc(C(=O)N3CCN(C4CCCCC4)CC3)cc12,7.3µM*,0%,-23%,-14,5%
C=CCCN(C(C)C(=O)OC)S(=O)(=O)c1ccccc1Br (stereo unspecified),nt,nt,-23%,nt,-4%
COc1ccc(OC(=O)COc2ccc(Cl)cc2)cc1,-1%,0%,11%,11,16%
Cc1[nH]c2ccccc2c1C=NNC(=O)c1cc(-c2cccnc2)nc2ccccc12,16µM*,0%,nt,-1,nt
CC(C)(C)C(=O)Nc1ccc(C(=O)N/N=C/c2ccccc2OC(=O)c2ccccc2)cc1,?,0%,6.3µM*,-1,?
COC(=O)C1=C(C)NC(C)=C(C(=O)OC)C1c1ccc2ccccc2n1,26%,0%,-9%,5,9%
O=[N+]([O-])c1ccc(/C([O-])=C(/C(=S)Nc2ccccc2F)[n+]2ccccc2)cc1,6%,0%,?,-11,-16%
COc1ccc(NC(=O)/C(Cl)=C(/Cl)S(=O)Cc2ccccc2)cn1 (stereo unspecified),8.2µM*,?,1µM*,-39,1.1µM*
Cc1cc(NNC(=O)c2cccc(C(F)(F)F)c2)nc2c1c(C)nn2C,?,0%,-29%,-10,?
COc1ccccc1NC(=S)NCCSc1ccc(Cl)cc1,-4%,-1%,18µM*,-13,?
O=C1CN(C(=O)CSc2nc3cc(Cl)ccc3c(=O)n2Cc2ccccc2)c2ccccc2N1,?,-1%,?,-3,13µM*
O=S1(=O)C=C(Sc2nc3cc(Cl)ccc3o2)c2ccccc21,21µM*,5%,5.6µM*,-78*,2.5µM*
CN(C)CCCCl,nt,nt,4%,nt,-4%
C=CCn1c(-c2cc3c(s2)CCC(CC)C3)n[nH]c1=S (stereo unspecified),?,9%,2.2µM*,-8,?
SMILES,ELG1 DNA repair,B2AR arrestin,RORgamma inh,TSHR antag,Gal4-VP16 FLuc
CC1(C)Cc2c(sc(NC(=O)c3ccc(C(=O)c4ccccc4)cc3)c2C(N)=O)C(C)(C)N1,?,-1%,?,14,13µM*
COc1ccccc1Nc1ncnc2ccccc12,-2%,1%,-30%,-4,?
S=c1[nH]nc(-c2ccco2)n1/N=C/c1ccc(Cl)cc1Cl,-2%,0%,5.6µM*,-10,18µM*
CS(=O)(=O)N(CC(=O)O)c1cc(C(F)(F)F)ccc1Cl,30%,0%,nt,-2,nt
CCN(CC)C(=S)SCc1csc(CC(=O)Nc2ccccc2C)n1,-17%,2%,11µM*,1,-22%
Cc1ccc(-c2nc(N)sc2-c2ccccc2)cc1C,-4%,0%,7.9µM*,-18,10µM*
Cc1ccc2nc3c(cc2c1)c(NC(=O)c1ccccn1)nn3CC(C)C,23µM*,0%,1.8µM*,2,5µM*
Cc1ccccc1OCC1CO1 (stereo unspecified),nt,nt,-4%,nt,-14%
Cc1cnn(-c2nc(-c3ccccc3)cc(-c3ccccc3)n2)c1,21µM*,-2%,3.2µM*,40,11µM*
COc1cc2c(cc1OC)C(c1ccccc1)N(C(=O)CCl)CC2 (stereo unspecified),?,0%,25µM*,2,?
O=S(=O)(c1ccccc1)N1CCC2(CCCN(C(c3ccccc3)c3ccccc3)C2)CC1,nt,nt,-13%,nt,-4%
CCCOC(=O)NC1CCS(=O)(=O)C1 (stereo unspecified),9%,1%,19%,8,1%
CC(/C=C/c1ccccc1)=N\NC(=O)CCc1ccccc1,10%,0%,-44%,-1,-9%
Cn1c2ccsc2c2cnn(Cc3ccc(F)cc3)c(=O)c21,nt,-1%,nt,4,nt
CC[C@H](C)[C@@H](NC(=O)O[C@H]1C(=O)c2ccc(OC)cc2O[C@@H]1c1ccc2c(c1)OCO2)C(=O)OC,nt,nt,8%,nt,1%
CC1=CC(C)(C)NC(=S)N1c1cccc(C)c1,5%,0%,4.5µM*,15,11µM*
O=C(N/N=C/c1ccccc1O)c1cccc2ccccc12,-16%,-1%,1µM*,-4,0.89µM*
Cc1ccc(C(=O)NCCCc2ccccc2)c(Cl)c1,?,0%,11µM*,23,-17%
COCCOC(=O)c1c(NC(=O)CN2CCCc3ccccc32)sc(C(N)=O)c1C,7.3µM*,1%,?,-7,0%
CC1CCC/C(=N\NC(=S)NCc2ccccc2)C1 (stereo unspecified),0%,0%,11µM*,-4,?
CCNC(=O)N(CCOC)CC1CCCN(C2Cc3ccccc3C2)C1 (stereo unspecified),-26%,0%,-8%,2,4%
CN(Cc1ccccc1)C(=O)c1ccc(NC(=O)C2CCCN(C(=O)OC(C)(C)C)C2)cc1 (stereo unspecified),21µM*,-1%,nt,-17,nt
COC(=O)c1ccc(NC(=O)Nc2ccc(OC)cc2)cc1,9%,0%,12%,5,4%
COc1ccc(C2C(C(=O)c3ccccc3)=C(C)Nc3nc4ccccc4n32)cc1OC (stereo unspecified),?,0%,-31%,1,7%

# Assay outcomes: PubChem BioAssay, National Center for Advancing Translational Sciences (NCATS)
